Results filed as inconclusive are left out. Activity calls are given as the source filed them. Unless noted, the call rests on the fitted dose curve; in most records, active means well fitted curve in the direction sought with a large enough effect in the repeat runs; inconclusive means weak or mixed curves; inactive means no such curve, though single readings can be large; an effect the other way counts as inactive or inconclusive.
What was measured:
[1] = qHTS assay to identify small molecule agonists of the vitamin D receptor (VDR) signaling pathway - cell viability counter screen (AID 743224); further: series mostly up to about 63 µM; nearly all actives have a fitted effect of over 50% in size
Method in brief: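 Plated VDR-bla cells (4 h, 37C) received compound, incubated 16 h, then LiveBLAzer substrate 2 h RT; CellTiter-Glo added afterwards, luminescence read at 30 min.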

[2] = qHTS assay to identify small molecule antagonists of the vitamin D receptor (VDR) signaling pathway - cell viability counter screen (AID 743225); further: nearly all actives have a fitted effect of over 50% in size
Method in brief: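 Same-well multiplex: following 16 h treatment of HEK 293T cells carrying a UAS-driven beta-lactamase reporter with compound and agonist (3 nM final), and a 2 h FRET substrate step, CellTiter-Glo was added and luminescence read after 30 min.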

[3] = qHTS assay to identify small molecule agonists of the NFkB signaling pathway - cell viability counter screen (AID 1159515; calls by dose curve; further: series mostly up to about 61 µM; nearly all actives have a fitted effect of over 55% in size)
Method in brief: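 Using the same wells as the NFkB reporter read, ME-180 NFkB-bla cells given compounds for 5 hr were assessed for viability via CellTiter-Glo, with luminescence taken after a 30 min room-temperature incubation.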

[4] = qHTS assay to identify small molecule agonists of the endoplasmic reticulum stress response signaling pathway (AID 1159516; active means well fitted activation curve with a large enough effect in the signal ratio in the repeat runs, not every such curve was filed as active; the % refers to the signal ratio)
Method in brief: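 An ESRE-bla HeLa cell assay: compounds were pin-transferred from DMSO onto overnight-plated cells and left 5 hr at 37 C. Substrate was then loaded for 2 hr at room temperature before reading fluorescence at 460 nm and 530 nm.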

[5] = qHTS assay to identify small molecule agonists of the endoplasmic reticulum stress response signaling pathway - cell viability counter screen (AID 1159517; calls by dose curve;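 further: HeLa cells carrying an ER stress response element beta-lactamase reporter; series mostly up to about 61 µM; nearly all actives have a fitted effect of over 50% in size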)
Method in brief: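 Luminescence readout: CellTiter-Glo, 30 min RT, same wells as the ESRE-bla reporter read. HeLa ESRE-bla, 1,500 cells/well, o/n 37 C; cpd 5 hr 37 C/5% CO2.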

[6] = qHTS assay to identify small molecule antagonists of the retinoid-related orphan receptor gamma (ROR-gamma) signaling pathway - cell viability counter screen (AID 1159520); further: nearly all actives have a fitted effect of over 50% in size
Method in brief: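 Tet-on ROR gamma CHO cells (1,000/well) were plated 4 hr, given compounds in DMSO for 2 hr at 37 C, then induced with 1 uM final doxycycline for 16 hr. Viability was read as ATP by CellTiter-Glo luminescence after 30 min.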

[7] = target: Nuclear receptor ROR-gamma (Homo sapiens) (UniProt P51449); assay: qHTS assay to identify small molecule antagonists of the retinoid-related orphan receptor gamma (ROR-gamma) signaling pathway (AID 1159521)
Method in brief: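 Inducible-expression reporter assay: doxycycline (1 uM final) switched on RORγ in CHO cells bearing a ROR response element-luciferase construct, with test compounds present from 2 h beforehand. Decreased luminescence after 16 h defined antagonist activity.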

[8] = qHTS assay to identify small molecule agonists of the AP-1 signaling pathway - cell viability counter screen (AID 1159525; calls by dose curve; further: nearly all actives have a fitted effect of over 55% in size)
Method in brief: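 ME-180 AP-1-bla, 2500 cells/well, Opti-MEM + 0.5% dialyzed FBS; overnight 37 °C; cpd 15-pt titration, 5 h 37 °C; CellTiter-Glo 30 min RT; luminescence read; normalised to TOAB and DMSO controls.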

[9] = qHTS assay to identify small molecule agonists of the AP-1 signaling pathway (AID 1159526; calls by dose curve)
[10] = qHTS assay to identify small molecule agonists of the RXR signaling pathway - cell viability counter screen (AID 1159529)
Method in brief: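 Counter screen: CellTiter-Glo luminescence. Cells: RXR-alpha-UAS-bla HEK 293T. Medium: 2% charcoal-stripped FBS. Treatment: 16 h, 37 C. Reagent incubation: 30 min, RT.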

[11] = qHTS assay to identify small molecule antagonists of the retinoid acid receptor (RAR) signaling pathway - cell viability counter screen (AID 1159551); further: nearly all actives have a fitted effect of over 35% in size
Method in brief: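 Retinol-stimulated (1 uM final) C3RL4 cells, compound 6 h, 37 C; readout CellTiter-Glo luminescence (ATP) after 30 min RT incubation.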

[12] = qHTS assay to identify small molecule antagonists of the retinoic acid receptor (RAR) signaling pathway (AID 1159552; further: nearly all actives have a fitted effect of over 50% in size)
Method in brief: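 Antagonism of retinol-induced RARE reporter activity was measured in C3RL4 cells. Exposure to compounds and 1 uM final retinol lasted 6 hr at 37 C, with luminescence as endpoint.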

[13] = qHTS assay to identify small molecule agonists of the retinoic acid receptor (RAR) signaling pathway (AID 1159553)
Method in brief: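 Reporter readout comes from luciferase under RARE control in C3RL4 cells; compound exposure lasts 6 hr at 37 C in 5% CO2, and luminescence is recorded following a 30 min room-temperature incubation with reagent.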

[14] = qHTS assay to identify small molecule antagonists of the estrogen related receptor (ERR) signaling pathway from Tox21 library - cell viability counter screen (AID 1224834); further: nearly all actives have a fitted effect of over 30% in size
Method in brief: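 After 17.5 h of compound exposure at 37 C, ERR cells are incubated with CellTiter-Fluor for 30 min and fluorescence intensity serves as the viability measure.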

[15] = target: Luciferin 4-monooxygenase (Photinus pyralis) (UniProt P08659); assay: qHTS assay to identify small molecule inhibitors of firefly luciferase (AID 1224835); further: series mostly up to about 120 µM; nearly all actives have a fitted effect of over 25% in size
Luciferin 4-monooxygenase (Photinus pyralis), sequence (P08659 whole entry, looked up): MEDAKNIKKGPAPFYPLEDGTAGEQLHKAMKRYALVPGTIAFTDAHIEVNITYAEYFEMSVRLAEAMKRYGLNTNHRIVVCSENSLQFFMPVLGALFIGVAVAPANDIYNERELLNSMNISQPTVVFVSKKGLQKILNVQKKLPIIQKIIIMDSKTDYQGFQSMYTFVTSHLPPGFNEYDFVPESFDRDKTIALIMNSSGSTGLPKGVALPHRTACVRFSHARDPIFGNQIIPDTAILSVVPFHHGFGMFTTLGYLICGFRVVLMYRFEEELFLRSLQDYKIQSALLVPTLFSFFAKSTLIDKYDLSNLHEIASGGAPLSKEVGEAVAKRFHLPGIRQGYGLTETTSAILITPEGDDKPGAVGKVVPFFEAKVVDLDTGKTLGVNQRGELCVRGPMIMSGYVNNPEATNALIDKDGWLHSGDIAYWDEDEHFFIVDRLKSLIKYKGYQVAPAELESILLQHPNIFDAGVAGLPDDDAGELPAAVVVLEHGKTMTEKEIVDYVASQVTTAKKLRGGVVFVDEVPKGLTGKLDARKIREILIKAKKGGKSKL
Method in brief: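 Quantitative HTS format; KM concentrations of both substrates. Purified P. pyralis FLuc activity quantified from luminescence images.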

[16] = qHTS assay to identify small molecule agonists of the constitutive androstane receptor (CAR) signaling pathway - cell viability counter screen (AID 1224836); further: series mostly up to about 92 µM; nearly all actives have a fitted effect of over 45% in size
Method in brief: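 Double-stable HepG2 hepatoma cells (hCAR plus CYP2B6-2.2kb) are treated for 23 h at 37 C with test compounds in 15-point concentration series. PK11195 at 0.75 uM final is co-added. Cell viability is quantified by CellTiter-Fluor.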

[17] = target: Nuclear receptor subfamily 1 group I member 3 (Homo sapiens) (UniProt Q14994); assay: qHTS assay to identify small molecule antagonists of the constitutive androstane receptor (CAR) signaling pathway (AID 1224838);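 further: HepG2 cells stably expressing hCAR with CYP2B6 luciferase reporter stimulated by CITCO; nearly all actives have a fitted effect of over 40% in size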
Nuclear receptor subfamily 1 group I member 3 (Homo sapiens), sequence (Q14994 whole entry, looked up): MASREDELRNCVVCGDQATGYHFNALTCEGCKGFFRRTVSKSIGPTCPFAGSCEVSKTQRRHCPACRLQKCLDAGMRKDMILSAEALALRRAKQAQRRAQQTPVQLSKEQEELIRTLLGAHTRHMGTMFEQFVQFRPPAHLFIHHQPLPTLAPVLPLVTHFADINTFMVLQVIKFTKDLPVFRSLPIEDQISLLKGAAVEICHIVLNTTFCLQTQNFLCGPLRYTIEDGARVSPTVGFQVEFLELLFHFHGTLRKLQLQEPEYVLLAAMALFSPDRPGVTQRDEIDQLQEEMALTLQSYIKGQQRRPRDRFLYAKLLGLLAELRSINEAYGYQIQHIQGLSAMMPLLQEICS
Method in brief: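 Cell line: HepG2 double-stable for hCAR and CYP2B6-2.2kb reporter. Agonist: CITCO, 50 nM final. Compounds: 15 concentrations, 24 h, 37 C. Detection: ONE-Glo luminescence.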

[18] = qHTS assay to identify small molecule antagonists of the constitutive androstane receptor (CAR) signaling pathway - cell viability counter screen (AID 1224837); further: series mostly up to about 92 µM; nearly all actives have a fitted effect of over 45% in size
Method in brief: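 Counter screen run in HepG2-CYP2B6-hCAR cells: 4 hr settle, compound titration (15 concentrations) with 50 nM CITCO, 23 hr at 37 C/5% CO2, CellTiter-Fluor fluorescence.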

[19] = target: Nuclear receptor subfamily 1 group I member 3 (Homo sapiens) (UniProt Q14994); assay: qHTS assay to identify small molecule agonists of the constitutive androstane receptor (CAR) signaling pathway (AID 1224839); further: nearly all actives have a fitted effect of over 15% in size; further: potency means the concentration at half of the fitted maximal effect;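 on activation: HepG2 cells stably carrying human CAR and a CYP2B6 luciferase reporter; series mostly up to about 92 µM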
Method in brief: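 Readout: firefly luciferase luminescence via ONE-Glo. System: HepG2 double-stable for hCAR and CYP2B6-2.2kb. Conditions: 15-point compound titration, PK11195 at 0.75 uM final, 24 h incubation.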

[20] = target: Retinoic acid receptor RXR-alpha (Homo sapiens) (UniProt P19793); assay: qHTS assay to identify small molecule agonists of the RXR signaling pathway (AID 1159527; calls by dose curve; further: nearly all actives have a fitted effect of over 35% in size)
Retinoic acid receptor RXR-alpha (Homo sapiens), sequence (P19793 whole entry, looked up): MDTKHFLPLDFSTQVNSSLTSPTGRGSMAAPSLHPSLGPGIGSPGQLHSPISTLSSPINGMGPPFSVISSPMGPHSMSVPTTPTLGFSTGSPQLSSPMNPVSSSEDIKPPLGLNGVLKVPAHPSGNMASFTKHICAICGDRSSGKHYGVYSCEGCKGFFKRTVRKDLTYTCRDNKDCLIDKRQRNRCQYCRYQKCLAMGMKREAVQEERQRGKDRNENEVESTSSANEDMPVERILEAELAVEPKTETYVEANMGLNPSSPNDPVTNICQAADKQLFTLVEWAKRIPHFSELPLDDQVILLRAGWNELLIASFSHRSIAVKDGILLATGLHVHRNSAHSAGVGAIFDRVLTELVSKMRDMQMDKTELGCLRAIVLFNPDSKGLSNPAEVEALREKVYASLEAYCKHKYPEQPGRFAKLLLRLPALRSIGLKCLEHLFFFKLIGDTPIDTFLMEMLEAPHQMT
Method in brief: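 Compounds in DMSO were added to RXR-alpha-UAS-bla HEK 293T cells kept in 2% charcoal-stripped serum, and incubated 16 hr at 37 C with 5% CO2. Reporter signal came from a 2 hr B/G FRET substrate step.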

Measured: Potency

CCO/C=C1\N=C(c2ccccc2)OC1=O
inactive: [1] | [2] | [3] | [4] | [5] | [6] | [7] | [8] | [9] | [10] | [11] | [12] | [13] | [14] | [15] | [16] | [17]

CO/N=C(\C(=O)O)c1csc(NC(=O)CCl)n1
inactive: [1] | [2] | [3] | [4] | [5] | [6] | [7] | [8] | [9] | [10] | [11] | [12] | [13] | [14] | [15] | [16] | [18] | [17] | [19]

CC(C)C(=O)Nc1cccc(C2CN3CCSC3=N2)c1 (configuration not stated)
inactive: [1] | [3] | [4] | [5] | [6] | [7] | [8] | [9] | [10] | [11] | [12] | [13] | [14] | [15] | [16] | [18]

CC(C)OC(=O)C(C(=O)OC(C)C)=C1SC=CS1
inactive: [1] | [2] | [3] | [4] | [5] | [6] | [7] | [8] | [9] | [10] | [11] | [12] | [13] | [14] | [15] | [16] | [18] | [17]
active: [19] 13.3 µM

CCCC(C)C(O)CC (configuration not stated)
inactive: [1] | [2] | [3] | [4] | [5] | [6] | [7] | [8] | [9] | [20] | [11] | [12] | [13] | [14] | [15] | [16] | [18]

CCCCCCCCCCCCCC(=O)OCC
inactive: [1] | [2] | [3] | [4] | [5] | [6] | [7] | [8] | [9] | [20] | [11] | [12] | [13] | [14] | [15] | [16] | [17] | [19]

COCCCOc1cc(C[C@@H](C[C@H](N)[C@@H](O)C[C@H](C(=O)NCC(C)(C)C(N)=O)C(C)C)C(C)C)ccc1OC
inactive: [3] | [4] | [5] | [6] | [7] | [8] | [9] | [10] | [11] | [12] | [13] | [14] | [15] | [16] | [18]

Nc1cc(S(=O)(=O)O)ccc1O
inactive: [1] | [2] | [3] | [4] | [5] | [6] | [7] | [8] | [9] | [10] | [11] | [12] | [13] | [14] | [15] | [16] | [18] | [17] | [19]

CC1(C)S[C@@H]2[C@H](NC(=O)Cc3ccccc3)C(=O)N2[C@H]1C(=O)O (tested in a mixture with another compound)
inactive: [1] | [2] | [3] | [4] | [5] | [6] | [7] | [8] | [9] | [20] | [11] | [12] | [13] | [15] | [16] | [18] | [17]

Cc1nc2ccc(Cl)cc2[nH]1
inactive: [1] | [3] | [4] | [5] | [6] | [7] | [8] | [9] | [10] | [11] | [12] | [13] | [15] | [16] | [18]

CC(C)(C)OC(=O)c1ccccc1C(=O)O
inactive: [1] | [2] | [3] | [4] | [5] | [6] | [7] | [8] | [9] | [20] | [11] | [12] | [13] | [14] | [15] | [16] | [17] | [19]

O=C1CC2(CCCC2)CC(=O)N1CCNCC1COc2ccccc2O1 (configuration not stated)
inactive: [1] | [2] | [3] | [4] | [5] | [6] | [7] | [8] | [9] | [20] | [11] | [12] | [13] | [14] | [15] | [16] | [18]

Cc1cc2c(cc1CC(=O)c1sccc1S(=O)(=O)Nc1onc(C)c1Cl)OCO2
inactive: [1] | [2] | [3] | [4] | [5] | [6] | [7] | [8] | [9] | [10] | [11] | [12] | [13] | [14] | [15] | [16] | [18] | [17] | [19]

CC12CCCC=C1C(=O)OC2=O (configuration not stated)
inactive: [1] | [2] | [3] | [4] | [5] | [6] | [7] | [8] | [9] | [10] | [11] | [12] | [13] | [14] | [15] | [16] | [18]

CCc1ncc(C)[nH]1
inactive: [1] | [2] | [3] | [4] | [5] | [6] | [7] | [8] | [9] | [10] | [11] | [12] | [13] | [14] | [15] | [16] | [18] | [17] | [19]

Reference: PubChem BioAssay (Tox21)
